Experimental data reported in the supplement of paper PMC9694430.

Tests used:
Experiment in all cases: thermal shift delta Tm vs DMSO control; higher = stronger stabilization (binding)
Settings in all cases: 12.5 µM; protein concentration 2 µM
LOC_OS04G57630-cb004 = test system: LOC_OS04G57630-cb004
Method in brief: (§1)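 Rice kinase domain constructs were expressed in E. coli, purified, and tested by differential scanning fluorimetry with compound added in DMSO. Each well of a 96-well plate held 19.5 μl of 2 μM kinase in 100 mM potassium phosphate pH 7.5, 150 mM NaCl, 10% glycerol and 5 × SYPRO Orange, and fluorescence was read from 25°C to 95°C at 0.05°C/s. The melting temperature shift is the mean of triplicates, taken against protein with DMSO alone after Boltzmann fitting.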

LOC_OS05G07850-cb002 = test system: LOC_OS05G07850-cb002
Method in brief: as §1

LOC_OS05G16824-cb004 = test system: LOC_OS05G16824-cb004
Method in brief: as §1

LOC_OS05G28520-cb001 = test system: LOC_OS05G28520-cb001
Method in brief: as §1

LOC_OS05G30820-cb001 = test system: LOC_OS05G30820-cb001
Method in brief: as §1

LOC_OS05G43570-cb004 = test system: LOC_OS05G43570-cb004
Method in brief: as §1

LOC_OS06G16330-cb003 = test system: LOC_OS06G16330-cb003
Method in brief: as §1

LOC_OS06G22820-cb001 = test system: T1, LOC_OS06G22820-cb001
T1 sequence (whole entry): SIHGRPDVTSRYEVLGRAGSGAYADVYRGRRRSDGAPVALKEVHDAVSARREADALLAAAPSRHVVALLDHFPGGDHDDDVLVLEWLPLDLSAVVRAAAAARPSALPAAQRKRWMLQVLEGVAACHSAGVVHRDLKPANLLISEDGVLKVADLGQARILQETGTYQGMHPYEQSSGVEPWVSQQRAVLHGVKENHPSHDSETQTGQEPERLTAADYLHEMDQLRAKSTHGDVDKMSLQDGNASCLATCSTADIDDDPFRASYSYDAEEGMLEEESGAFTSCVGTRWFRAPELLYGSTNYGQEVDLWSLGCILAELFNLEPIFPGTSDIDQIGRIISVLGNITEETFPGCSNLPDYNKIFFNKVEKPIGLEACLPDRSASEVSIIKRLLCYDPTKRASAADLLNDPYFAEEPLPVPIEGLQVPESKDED
Method in brief: as §1

LOC_OS07G06570-cb004 = test system: LOC_OS07G06570-cb004
Method in brief: as §1

LOC_OS07G07230-cb001 = test system: LOC_OS07G07230-cb001
Method in brief: as §1

LOC_OS06G16330-cb003, sequence (as listed by the source): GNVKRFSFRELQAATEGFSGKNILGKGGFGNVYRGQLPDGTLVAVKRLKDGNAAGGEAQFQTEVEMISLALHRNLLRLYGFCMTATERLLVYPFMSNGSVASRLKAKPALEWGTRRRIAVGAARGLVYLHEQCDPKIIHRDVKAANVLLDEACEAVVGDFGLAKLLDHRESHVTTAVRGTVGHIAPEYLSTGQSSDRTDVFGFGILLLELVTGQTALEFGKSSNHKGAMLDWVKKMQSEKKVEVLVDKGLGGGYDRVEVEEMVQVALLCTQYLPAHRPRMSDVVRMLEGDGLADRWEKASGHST

Structure (SMILES)	thermal shift delta Tm (LOC_OS04G57630-cb004)	thermal shift delta Tm (LOC_OS05G07850-cb002)	thermal shift delta Tm (LOC_OS05G16824-cb004)	thermal shift delta Tm (LOC_OS05G28520-cb001)	thermal shift delta Tm (LOC_OS05G30820-cb001)	thermal shift delta Tm (LOC_OS05G43570-cb004)	thermal shift delta Tm (LOC_OS06G16330-cb003)	thermal shift delta Tm (LOC_OS06G22820-cb001)	thermal shift delta Tm (LOC_OS07G06570-cb004)	thermal shift delta Tm (LOC_OS07G07230-cb001)
CC(C)(C)S(=O)(=O)c1ccc2nccc(Nc3n[nH]c4ccc(F)cc34)c2c1	0.34 °C	2.55 °C	-0.25 °C	-0.33 °C	0.52 °C	0.22 °C	0.6 °C	0.36 °C	0.6 °C	0.92 °C
COc1ccc(F)c(F)c1C(=O)c1cnc(NC2CCN(S(C)(=O)=O)CC2)nc1N	0.37 °C	3.17 °C	-1.46 °C	0.04 °C	0.47 °C	0.11 °C	1.56 °C	0.23 °C	0.61 °C	0.3 °C
CNC(=O)c1ccccc1Sc1ccc2c(/C=C/c3ccccn3)n[nH]c2c1 [Axitinib]	0.24 °C	5.45 °C	0.17 °C	-0.35 °C	0.45 °C	0.48 °C	2.75 °C	0.73 °C	1.05 °C	0.76 °C
Cc1ccccc1CN1C2=NCCN2C(=O)C2=C1CCN(Cc1ccccc1)C2 [TIC10 Analogue]	-0.16 °C	-0.89 °C	-2.52 °C	0.56 °C	0.36 °C	0.33 °C	-0.41 °C	0.74 °C	1.19 °C	0.09 °C
CC(C)(C)c1cc(/C=C(\C#N)C(N)=S)cc(C(C)(C)C)c1O [Tyrphostin AG 879]	-0.19 °C	12.1 °C	-5.25 °C	1.25 °C	1.1 °C	1.09 °C	1.66 °C	1.38 °C	2.77 °C	0.65 °C
Cc1cnc(Nc2ccc(OCCN3CCCC3)cc2)nc1Nc1cccc(S(=O)(=O)NC(C)(C)C)c1	1.75 °C	8.73 °C	6.93 °C	0.76 °C	0.92 °C	0.64 °C	4.38 °C	0.29 °C	0.27 °C	0.07 °C
C[C@]1(O)C[C@@H](c2nc(-c3ccc4ccc(-c5ccccc5)nc4c3)c3c(N)nccn32)C1 [Linsitinib (OSI-906)]	0.91 °C	1.48 °C	1.1 °C	0.92 °C	0.67 °C	0.81 °C	0.92 °C	0.94 °C	1.13 °C	0.34 °C
O=C(O)CCC(=O)Nc1ccc(Br)cn1 [Bikinin]	0.15 °C	0.5 °C	0.58 °C	0.89 °C	0.45 °C	0.76 °C	0.72 °C	0.48 °C	0.42 °C	-0.18 °C
C=CC(=O)Nc1cccc(Oc2nc(Nc3ccc(N4CCN(C)CC4)cc3OC)ncc2Cl)c1	-0.7 °C	8.75 °C	-3.25 °C	0.26 °C	0.41 °C	0.58 °C	-0.17 °C	0.37 °C	0.31 °C	0.24 °C
CC(C)(C)Cn1c(N)nc2ccc(-c3[nH]c(C(C)(C)C)nc3-c3ccc(F)cc3)nc21	-1.17 °C	1.45 °C	-0.61 °C	0.04 °C	0.34 °C	0.33 °C	0.24 °C	0.34 °C	0.31 °C	0.21 °C
